Laboratory results as given in PubChem BioAssay (NCI).
The panel holds about 83,000 compounds, 20% with a hit somewhere; the sample as a whole holds those more often.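 Percent growth is the endpoint: 0 to 100 indicates growth inhibition (40 means 60% inhibition), 0 means no net growth, and negative values indicate cell death.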 A number with no mark means an inactive call. Calls of active or inactive are those of the source. The calls were made as follows: active = growth percent below 10; inactive = the rest.

The compounds below were run on OVCAR-8 ovarian (assay: NCI-60 one-dose screen, 48 h (100 = growth as untreated, 0 = no growth, -100 = all killed)). Details: 10 µM unless noted.

Row | SMILES | growth
1 | c1c[nH]c(CNC2CCCCC2)c1 | 102%
2 | COc1ccc2c(c1)CCCN2c1c2ccccc2nc2ccccc12 | 16.6%
3 | CC/C=C/C/C=C/C/C=C/C/C=C/C/C=C/C/C=C/CCC(=O)Nc1ccn([C@@H]2O[C@H](CO)[C@@H](O)C2(F)F)c(=O)n1 | 10%
4 | Cc1ccc2nc(NC(=O)CSc3nc(-c4ccccc4)c(C#N)c(=O)n3Cc3ccccc3)sc2c1 | 93%
5 | NNC(=O)c1nc(N)n(-c2ccc(S(N)(=O)=O)cc2)n1 | 96.2%
6 | O=C(CC(SCc1ccccc1)c1ccccc1)c1ccccc1 (configuration not stated) | 103%
7 | COC1=C(OC)C(=O)C(OC)=C(OC)C1=O | 93.4%
8 | COC(=O)CCC1=C(C)C2=NC1=CC1=NC(=CC3=NC(=Cc4[nH]c(/c(=C(/C)O)c4C)=C2)C(C(C)=O)=C3C)C(C)=C1CCC(=O)OC | 100%
9 | CC1=CN2C(=O)C3C4=C(CCCC4)SC3N=C2CN1c1c(C)cccc1C (configuration not stated) | 109%
10 | O=C(Nc1cccc(Oc2nnc(Cl)c3ccccc23)c1)Nc1ccc(Cl)c(C(F)(F)F)c1 | -16.8% (active)
11 | CN1CCN(CCCOc2ccc3nc(Nc4ccc(F)c(F)c4)ccc3c2)CC1 | 53.1%
12 | COc1ccccc1NC(=O)N/C(N)=N/c1nc2ccccc2s1 | 27.1%
13 | Cc1ccc(Nc2nc(N)nc(CSCC(=O)NN)n2)cc1 | 103%
14 | CC1CC(C(C)(C)C)C(=O)C(C(C)(C)C)C1 (configuration not stated) | 107%
15 | O=C(O)c1ccc2c(c1Cl)C(=O)c1ccccc1C2=O | 118%
16 | N=c1sc(Cc2ccc(Cl)cc2)cn1CC(=O)c1ccc(F)cc1 | 80%
17 | CCCCn1c(=O)c2c(nc3n2CCCN3CCc2ccc(OCC(=O)NCCN(CC)CC)cc2)n(CCCC)c1=O | 60.8%
18 | COc1ccc(NC(=O)c2nc(-c3cc(OC)c(OC)c(OC)c3)n(-c3cccc4ccccc34)n2)cc1OC | 52.5%
19 | O=C1CCc2c(sc3[nH]c(=S)n(-c4ccc(OC(F)(F)F)cc4)c(=O)c23)C1 | 53.6%

Row | SMILES | growth
20 | C[C@@]1(CCC#N)[C@H]2CC[C@@H]3[C@H]4[C@H](C(=O)/C=C/c5cccnc5)CC[C@]4(C#N)CC[C@@]3(C)[C@]2(C)CC[C@H]1C(=O)/C=C/c1cccnc1 | 34.7%
21 | Cc1c(C)c2c(c(C)c1OCC(=O)O)CC[C@@](C)(CCC[C@@H](C)CCC[C@@H](C)CCCC(C)C)O2 | -9.97% [50 µM] (active)
22 | O=C(NCCCNc1cc(-c2cn(-c3ccccc3)nc2-c2cccc(O)c2)ccn1)c1ccc(F)cc1 | 36.1%
23 | Cn1c(-c2c(N)n(Cc3ccc(C(F)(F)F)cc3)c3nc(C#N)c(C#N)nc23)nc2ccccc21 | 7.05% (active)
24 | Nc1nc(N)c2c(n1)NC(c1ccccc1)C1CCc3ccccc3C1=N2 (configuration not stated) | 64.9%
25 | COc1ccc2[nH]c(O)c(/C=c3/cc4c(c(-c5cc(OC)c(OC)c(OC)c5)n3)=Nc3ccccc3-4)c2c1 | 42%
26 | CCOC(=O)c1c2ncccc2n2c(=O)n(-c3ccccc3C)nnc12 | 99.1%
27 | COc1cccc(C(=O)NCCCNc2cc(-c3cn(-c4ccccc4)nc3-c3cccc(OC)c3)ccn2)c1 | 26.7%
28 | N[C@@H](CCCCNCC(=O)O)C(=O)O | 105%
29 | CC(CCc1ccc(Cl)c(Cl)c1)NCc1ccc(C(C)(C)C)cc1 (configuration not stated) | 85.8%
30 | O=Cc1ccc(O)c2ncccc12 | 9.03% (active)
31 | CCCCOc1nc2ccccc2cc1C1CNC(=O)c2ccccc2N1 (configuration not stated) | 22.4%
32 | COc1ccc2occ(C3=C(c4c[nH]c5ccccc45)C(=O)N(O)C3=O)c2c1 | 90.5%
33 | N#CC1=C(NC=O)Oc2c(ccc3ccccc23)C1c1ccccc1 (configuration not stated) | 23.6%
34 | Fc1c[c-]c(-c2ccccn2)c(F)c1.[CH3-].[Pt+2].c1ccc(P(C[PH+](c2ccccc2)c2ccccc2)c2ccccc2)cc1 | 7.36% (active)
35 | N=C1C(c2nc(-c3ccc(Br)cc3)cs2)=C(O)CN1CC1CCCO1 (configuration not stated) | 52.7%
36 | NS(=O)(=O)c1cnccc1Sc1ccncc1S(N)(=O)=O | 96%
37 | N#Cc1c(-c2ccccn2)[nH]c(=S)[nH]c1=O | 109%
